Results: PubChem BioAssay (NCATS)
Values joined by “and” are separate entries in the source; they are usually repeats but may differ in a detail not shown here. Equal entries are not always repeated. Inconclusive results are not listed. Where a call stands in place of a potency, no number is given. The source holds several records for some structures; these can differ, active in one and inactive in another. Active and inactive are the calls of the source. Calls come from the whole dose curve; as a rule, active = well fitted curve in the direction sought with a large enough effect; inconclusive = small, poorly fitted or top-dose-only effect, or another doubt; inactive = no such curve, though single readings can be large; an effect the other way counts as inactive or inconclusive. Peptide text beside a SMILES is read from it.

System: UISO
Assay: qHTS assay to identify novel small-molecules to repurpose for Merkel cell carcinoma treatment (AID 1296009); note: nearly all actives have a fitted effect of over 60% in size; note: potency is the fitted concentration of half-maximal effect
Conditions: MCC and control cell lines, CellTiter-Glo viability, 72 h; series mostly up to 46 µM
Summary of the method: (§1)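 Dose-response viability screen; 72 hr exposure at 37 degree celsius; CellTiter-Glo added, 10 min room temperature, luminescence read; RLUs scaled between no-cell and DMSO wells.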

| Structure (SMILES) | Potency |
| --- | --- |
| CCN(CC)C(=S)SSC(=S)N(CC)CC | 1.05 µM (active) and 70 nM (active) and 473 nM (active) |
| CN(c1nccc(=O)[nH]1)C1CCN(c2nc3ccccc3n2Cc2ccc(F)cc2)CC1 | inactive |
| Cc1cc2c(s1)Nc1ccccc1N=C2N1CCN(C)CC1 | inactive |
| CC1=C(C(=O)O)N2C(=O)[C@@H](NC(=O)[C@H](N)C3=CCC=CC3)[C@H]2SC1 | inactive |
| Cc1cc(=O)oc2cc(O)ccc12 | inactive |
| CN(C)c1ccc(O)c2c1C[C@H]1C[C@H]3[C@H](N(C)C)C(=O)C(C(N)=O)=C(O)[C@@]3(O)C(=O)C1=C2O | inactive |
| Cc1cccc(CN2CCN(C(c3ccccc3)c3ccc(Cl)cc3)CC2)c1 (configuration not stated) | inactive |
| Cc1ncc([N+](=O)[O-])n1CC(C)O (configuration not stated) | inactive |
| CNC[C@H](O)c1ccc(O)c(O)c1 | inactive |
| Clc1ccc(C(Cn2ccnc2)OCc2ccsc2Cl)c(Cl)c1 (configuration not stated) | 21.1 µM (active) |
| COC(=O)N[C@H](C(=O)N[C@@H](Cc1ccccc1)[C@@H](O)CN(Cc1ccc(-c2ccccn2)cc1)NC(=O)[C@@H](NC(=O)OC)C(C)(C)C)C(C)(C)C | inactive |

System: WaGa
Assay: as above
Conditions: MCC and control cell lines, CellTiter-Glo viability, 72 h; series mostly up to 46 µM
Summary of the method: as §1

| Structure (SMILES) | Potency | activity change, negative = cytotoxicity |
| --- | --- | --- |
| Cc1cc2cc3c(C)cc(=O)oc3c(C)c2o1 | inactive and 4.69 µM (active) | – |
| COc1ccc2cc([C@H](C)C(=O)O)ccc2c1 | inactive | – |
| COc1cc(C(C)=O)ccc1OCCCN1CCC(c2noc3cc(F)ccc23)CC1 | inactive | – |
| Cc1ccc(C)c(OCCCC(C)(C)C(=O)O)c1 | inactive | – |
| CCC[C@@H]1C[C@@H](C(=O)N[C@@H]([C@H]2O[C@H](SC)[C@H](O)[C@@H](O)[C@H]2O)[C@@H](C)O)N(C)C1 | inactive | – |
| Clc1ccc(C(Cn2ccnc2)OCc2ccc(Sc3ccccc3)cc2)c(Cl)c1 (configuration not stated) | inactive | – |
| CS(=O)(=O)OCCCCOS(C)(=O)=O | inactive | – |
| CC(=O)NC[C@H]1CN(c2ccc(N3CCOCC3)c(F)c2)C(=O)O1 | inactive | – |
| CC1=C(C)C(=O)C(C(CCCCCC(=O)O)c2ccccc2)=C(C)C1=O (configuration not stated) | inactive | – |
| COc1cc2nc(N3CCN(C(=O)C4CCCO4)CC3)nc(N)c2cc1OC (configuration not stated) | inactive | – |
| CCC1=C(C)CN(C(=O)NCCc2ccc(S(=O)(=O)NC(=O)NC3CCC(C)CC3)cc2)C1=O (configuration not stated) | inactive | – |
| Clc1ccc(C(Cn2ccnc2)OCc2c(Cl)cccc2Cl)c(Cl)c1 (configuration not stated) | 23.7 µM (active) and inactive | – |
| O=C(O)CCNC(=O)c1ccc(N=Nc2ccc(O)c(C(=O)O)c2)cc1 | inactive | – |
| Cc1nc(-c2ccc(OCC(C)C)c(C#N)c2)sc1C(=O)O | inactive | – |
| Cc1c(C(=O)NN2CCCCC2)nn(-c2ccc(Cl)cc2Cl)c1-c1ccc(Cl)cc1 | inactive | – |
| Cn1c(NCCN(CCO)CCCc2ccc([N+](=O)[O-])cc2)cc(=O)n(C)c1=O | inactive | – |
| CCN(CCO)CCCC(C)Nc1ccnc2cc(Cl)ccc12 (configuration not stated) | 2.35 µM (active) | 15.3% [at 4.84 µM] (inactive) |
| CN(C)C(=O)COC(=O)Cc1ccc(OC(=O)c2ccc(N=C(N)N)cc2)cc1 | inactive | – |

| Structure (SMILES) | Potency | activity change, negative = cytotoxicity |
| --- | --- | --- |
| CC(=O)Nc1ccc(O)cc1 | inactive | – |
| COC(=O)[C@H](Cc1ccccc1)NC(=O)[C@@H](N)CC(=O)O (H-Asp-Phe-OMe) | inactive | – |
| CC1(C)CCC(C)(C)c2cc(NC(=O)c3ccc(C(=O)O)cc3)ccc21 | inactive | – |
| COC(=O)C1=C(C)NC(C)=C(C(=O)OCCCN2CCC(c3ccccc3)(c3ccccc3)CC2)C1c1cccc([N+](=O)[O-])c1 (configuration not stated) | inactive | – |
| O=C(NCC1CCCCN1)c1cc(OCC(F)(F)F)ccc1OCC(F)(F)F (configuration not stated) | inactive | – |
| O=C(NC(Cc1cc(=O)[nH]c2ccccc12)C(=O)O)c1ccc(Cl)cc1 (configuration not stated) | inactive | – |
| CCN(CC)C(=S)SSC(=S)N(CC)CC | 0.935 µM (active) | – |
| CN(c1nccc(=O)[nH]1)C1CCN(c2nc3ccccc3n2Cc2ccc(F)cc2)CC1 | inactive | – |
| Cc1cc2c(s1)Nc1ccccc1N=C2N1CCN(C)CC1 | inactive | – |
| CC1=C(C(=O)O)N2C(=O)[C@@H](NC(=O)[C@H](N)C3=CCC=CC3)[C@H]2SC1 | inactive | – |
| Cc1cc(=O)oc2cc(O)ccc12 | inactive | – |
| CN(C)c1ccc(O)c2c1C[C@H]1C[C@H]3[C@H](N(C)C)C(=O)C(C(N)=O)=C(O)[C@@]3(O)C(=O)C1=C2O | inactive and 18.8 µM (active) | – |
| Cc1cccc(CN2CCN(C(c3ccccc3)c3ccc(Cl)cc3)CC2)c1 (configuration not stated) | inactive | – |
| Cc1ncc([N+](=O)[O-])n1CC(C)O (configuration not stated) | inactive | – |
| CNC[C@H](O)c1ccc(O)c(O)c1 | inactive | – |
| Clc1ccc(C(Cn2ccnc2)OCc2ccsc2Cl)c(Cl)c1 (configuration not stated) | inactive | – |
| COC(=O)N[C@H](C(=O)N[C@@H](Cc1ccccc1)[C@@H](O)CN(Cc1ccc(-c2ccccn2)cc1)NC(=O)[C@@H](NC(=O)OC)C(C)(C)C)C(C)(C)C | inactive | – |

System: C33A
Assay: Primary qHTS to identify gynecologic anti-cancer compounds using libraries of approved drugs and bioactive compounds (AID 1345084); note: nearly all actives have a fitted effect of over 55% in size
Conditions: Gynecologic cancer cell panel viability, ATPlite luminescence, 48 h; series mostly up to 57.5 µM
Summary of the method: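 In this quantitative HTS, cell killing is estimated from loss of ATP-dependent luciferase light. Cells see five compound concentrations over a 48 h exposure.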

| Structure (SMILES) | Potency | activity change, negative = cytotoxicity |
| --- | --- | --- |
| Cc1cc2cc3c(C)cc(=O)oc3c(C)c2o1 | inactive | – |
| CN(C)[C@@H](CCOc1cccc2ccccc12)c1ccccc1 | inactive | – |
| COc1ccc2cc([C@H](C)C(=O)O)ccc2c1 | inactive | – |
| COc1cc(C(C)=O)ccc1OCCCN1CCC(c2noc3cc(F)ccc23)CC1 | inactive | – |
| Cc1ccc(C)c(OCCCC(C)(C)C(=O)O)c1 | inactive | – |
| CCC[C@@H]1C[C@@H](C(=O)N[C@@H]([C@H]2O[C@H](SC)[C@H](O)[C@@H](O)[C@H]2O)[C@@H](C)O)N(C)C1 | inactive | – |
| Clc1ccc(C(Cn2ccnc2)OCc2ccc(Sc3ccccc3)cc2)c(Cl)c1 (configuration not stated) | inactive | – |
| CS(=O)(=O)OCCCCOS(C)(=O)=O | inactive | – |
| CC(=O)NC[C@H]1CN(c2ccc(N3CCOCC3)c(F)c2)C(=O)O1 | inactive | – |
| CC1=C(C)C(=O)C(C(CCCCCC(=O)O)c2ccccc2)=C(C)C1=O (configuration not stated) | inactive | – |
| COc1cc2nc(N3CCN(C(=O)C4CCCO4)CC3)nc(N)c2cc1OC (configuration not stated) | inactive | – |
| CCC1=C(C)CN(C(=O)NCCc2ccc(S(=O)(=O)NC(=O)NC3CCC(C)CC3)cc2)C1=O (configuration not stated) | inactive | – |
| Clc1ccc(C(Cn2ccnc2)OCc2c(Cl)cccc2Cl)c(Cl)c1 (configuration not stated) | inactive | – |
| O=C(O)CCNC(=O)c1ccc(N=Nc2ccc(O)c(C(=O)O)c2)cc1 | inactive | – |
| Cc1nc(-c2ccc(OCC(C)C)c(C#N)c2)sc1C(=O)O | inactive | – |
| Cc1c(C(=O)NN2CCCCC2)nn(-c2ccc(Cl)cc2Cl)c1-c1ccc(Cl)cc1 | inactive | – |
| Cn1c(NCCN(CCO)CCCc2ccc([N+](=O)[O-])cc2)cc(=O)n(C)c1=O | inactive | – |
| CCN(CCO)CCCC(C)Nc1ccnc2cc(Cl)ccc12 (configuration not stated) | – | 4.86% [at 6.55 µM] (inactive) and 0.75% [at 6.55 µM] (inactive) |

| Structure (SMILES) | Potency | activity change, negative = cytotoxicity |
| --- | --- | --- |
| CN(C)C(=O)COC(=O)Cc1ccc(OC(=O)c2ccc(N=C(N)N)cc2)cc1 | inactive | – |
| CC(=O)Nc1ccc(O)cc1 | inactive | – |
| COC(=O)[C@H](Cc1ccccc1)NC(=O)[C@@H](N)CC(=O)O (H-Asp-Phe-OMe) | inactive | – |
| CC1(C)CCC(C)(C)c2cc(NC(=O)c3ccc(C(=O)O)cc3)ccc21 | inactive | – |
| O=C(NCC1CCCCN1)c1cc(OCC(F)(F)F)ccc1OCC(F)(F)F (configuration not stated) | inactive | – |
| CCCS(=O)c1ccc2nc(NC(=O)OC)[nH]c2c1 (configuration not stated) | inactive | – |
| O=C(NC(Cc1cc(=O)[nH]c2ccccc12)C(=O)O)c1ccc(Cl)cc1 (configuration not stated) | inactive | – |
| CN(c1nccc(=O)[nH]1)C1CCN(c2nc3ccccc3n2Cc2ccc(F)cc2)CC1 | inactive | – |
| Cc1cc2c(s1)Nc1ccccc1N=C2N1CCN(C)CC1 | inactive | – |
| CC1=C(C(=O)O)N2C(=O)[C@@H](NC(=O)[C@H](N)C3=CCC=CC3)[C@H]2SC1 | inactive | – |
| Cc1cc(=O)oc2cc(O)ccc12 | inactive | – |
| CN(C)c1ccc(O)c2c1C[C@H]1C[C@H]3[C@H](N(C)C)C(=O)C(C(N)=O)=C(O)[C@@]3(O)C(=O)C1=C2O | inactive | – |
| Cc1cccc(CN2CCN(C(c3ccccc3)c3ccc(Cl)cc3)CC2)c1 (configuration not stated) | inactive | – |
| Cc1ncc([N+](=O)[O-])n1CC(C)O (configuration not stated) | inactive | – |
| CNC[C@H](O)c1ccc(O)c(O)c1 | inactive | – |
| Clc1ccc(C(Cn2ccnc2)OCc2ccsc2Cl)c(Cl)c1 (configuration not stated) | inactive | – |
| COC(=O)N[C@H](C(=O)N[C@@H](Cc1ccccc1)[C@@H](O)CN(Cc1ccc(-c2ccccn2)cc1)NC(=O)[C@@H](NC(=O)OC)C(C)(C)C)C(C)(C)C | inactive | – |
